# Laboratory results: PMC7862700, “An all-to-all approach to the identification of sequence-specific readers for epigenetic DNA modifications on cytosine”
# Columns and labels:
# Test in all cases: DAPPL (digital affinity profiling via proximity ligation, sequencing); 10 mM Tris-HCl pH 7.5, 50 mM NaCl, 1 mM DTT, 4% glycerol, room temperature, 30 min; GST-TFs on glutathione beads, 16-mer random dsDNA library, 0.1% formaldehyde crosslink after washing; high values mean tight binding
# Details in all cases: protein: recombinant; tags: N-terminal GST; dsDNA, one strand shown
# [1] = biological target: T1, FLI1 (Homo sapiens, UniProt Q01543 1-452)
# T1 sequence: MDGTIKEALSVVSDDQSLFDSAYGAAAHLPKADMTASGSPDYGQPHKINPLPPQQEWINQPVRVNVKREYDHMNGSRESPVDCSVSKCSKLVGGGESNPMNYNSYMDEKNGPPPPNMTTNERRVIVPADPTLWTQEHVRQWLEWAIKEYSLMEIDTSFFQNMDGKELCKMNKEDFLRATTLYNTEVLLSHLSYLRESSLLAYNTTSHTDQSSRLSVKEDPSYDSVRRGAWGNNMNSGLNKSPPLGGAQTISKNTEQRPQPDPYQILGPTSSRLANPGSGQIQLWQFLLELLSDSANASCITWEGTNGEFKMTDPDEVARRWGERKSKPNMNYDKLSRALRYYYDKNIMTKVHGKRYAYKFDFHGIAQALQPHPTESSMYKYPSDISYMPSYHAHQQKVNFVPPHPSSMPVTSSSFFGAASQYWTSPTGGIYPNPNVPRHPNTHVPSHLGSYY
# How it was run: (§1)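 Pools were built from human transcription factors expressed in yeast as GST fusions, captured on glutathione beads and DNA-barcoded, along with a tag-only sample. Incubation with 200 nmole of a 16-mer random double-stranded DNA library lasted 30 min at room temperature in Tris/NaCl/DTT/glycerol buffer, and was followed by washing, 0.1% formaldehyde crosslinking, proximity ligation, PCR amplification and Illumina NextSeq500 sequencing. Binding signal is the quotient of each hexamer's read frequency for a factor and its frequency for the tag-only sample.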
# [2] = biological target: T2, ELK1 (Homo sapiens, UniProt P19419 1-428)
# T2 sequence: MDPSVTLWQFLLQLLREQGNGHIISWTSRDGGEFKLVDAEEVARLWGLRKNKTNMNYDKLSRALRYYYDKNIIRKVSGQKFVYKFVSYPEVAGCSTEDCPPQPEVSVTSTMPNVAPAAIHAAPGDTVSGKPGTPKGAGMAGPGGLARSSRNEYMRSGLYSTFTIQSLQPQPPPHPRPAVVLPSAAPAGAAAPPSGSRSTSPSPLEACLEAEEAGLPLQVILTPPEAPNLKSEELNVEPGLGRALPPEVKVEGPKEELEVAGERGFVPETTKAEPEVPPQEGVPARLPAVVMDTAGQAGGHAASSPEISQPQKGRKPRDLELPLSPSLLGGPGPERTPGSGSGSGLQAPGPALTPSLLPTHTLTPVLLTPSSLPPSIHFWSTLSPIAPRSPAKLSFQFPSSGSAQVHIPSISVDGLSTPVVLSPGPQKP
# How it was run: as §1
# [3] = biological target: T3, ERG (Homo sapiens, UniProt P11308 1-479)
# T3 sequence: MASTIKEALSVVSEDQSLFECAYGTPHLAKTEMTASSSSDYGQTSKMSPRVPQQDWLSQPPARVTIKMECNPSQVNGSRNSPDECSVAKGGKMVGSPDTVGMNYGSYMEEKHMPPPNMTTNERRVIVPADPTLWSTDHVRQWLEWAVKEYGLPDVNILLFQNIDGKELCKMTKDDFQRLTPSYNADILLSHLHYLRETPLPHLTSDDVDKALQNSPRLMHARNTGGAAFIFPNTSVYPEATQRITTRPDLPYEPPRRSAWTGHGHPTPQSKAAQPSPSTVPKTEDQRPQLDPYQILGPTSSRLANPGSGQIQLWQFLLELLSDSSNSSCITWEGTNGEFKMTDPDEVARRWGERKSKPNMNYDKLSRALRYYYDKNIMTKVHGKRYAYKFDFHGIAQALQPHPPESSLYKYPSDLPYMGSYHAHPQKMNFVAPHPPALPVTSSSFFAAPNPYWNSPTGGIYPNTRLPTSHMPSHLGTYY
# How it was run: as §1
# [4] = biological target: T4, EHF (Homo sapiens, UniProt Q9NZC4 1-300)
# T4 sequence: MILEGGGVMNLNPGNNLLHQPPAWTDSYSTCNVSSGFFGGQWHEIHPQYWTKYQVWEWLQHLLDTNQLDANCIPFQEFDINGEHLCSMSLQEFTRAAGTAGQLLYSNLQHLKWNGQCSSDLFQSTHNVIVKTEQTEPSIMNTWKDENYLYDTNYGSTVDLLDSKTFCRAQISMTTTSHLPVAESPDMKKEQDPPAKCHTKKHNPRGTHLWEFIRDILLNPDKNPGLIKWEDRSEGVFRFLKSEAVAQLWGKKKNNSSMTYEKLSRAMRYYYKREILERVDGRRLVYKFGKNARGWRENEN
# How it was run: as §1
# [5] = biological target: SPI1 (Homo sapiens, UniProt P17947 1-270)
# How it was run: as §1
# [6] = biological target: SPIB (Homo sapiens, UniProt Q01892 1-262)
# Chain of SPIB (Q01892 whole entry): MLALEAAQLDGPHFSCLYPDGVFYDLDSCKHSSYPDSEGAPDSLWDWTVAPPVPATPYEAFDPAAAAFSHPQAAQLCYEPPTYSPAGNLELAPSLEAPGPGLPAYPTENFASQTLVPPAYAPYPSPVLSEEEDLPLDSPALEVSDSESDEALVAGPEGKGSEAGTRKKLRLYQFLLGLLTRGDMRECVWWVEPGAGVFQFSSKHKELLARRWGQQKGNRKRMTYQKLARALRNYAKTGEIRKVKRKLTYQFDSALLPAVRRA
# How it was run: as §1
# [7] = biological target: T5, ELK3 (Homo sapiens, UniProt P41970 1-407)
# T5 sequence: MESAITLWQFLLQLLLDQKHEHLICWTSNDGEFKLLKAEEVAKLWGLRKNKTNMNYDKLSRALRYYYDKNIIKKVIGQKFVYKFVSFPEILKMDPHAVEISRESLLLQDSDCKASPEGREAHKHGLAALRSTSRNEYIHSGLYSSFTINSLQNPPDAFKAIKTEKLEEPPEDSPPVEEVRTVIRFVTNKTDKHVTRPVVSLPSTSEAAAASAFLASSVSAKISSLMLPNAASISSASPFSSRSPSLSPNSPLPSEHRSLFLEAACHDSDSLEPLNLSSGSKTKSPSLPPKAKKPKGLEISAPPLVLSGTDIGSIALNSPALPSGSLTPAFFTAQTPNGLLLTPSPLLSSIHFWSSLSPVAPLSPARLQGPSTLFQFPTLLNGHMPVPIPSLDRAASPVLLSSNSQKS
# How it was run: as §1
# [8] = biological target: ETV5 (Homo sapiens, UniProt P41161 1-510)
# Chain of ETV5 (P41161 whole entry): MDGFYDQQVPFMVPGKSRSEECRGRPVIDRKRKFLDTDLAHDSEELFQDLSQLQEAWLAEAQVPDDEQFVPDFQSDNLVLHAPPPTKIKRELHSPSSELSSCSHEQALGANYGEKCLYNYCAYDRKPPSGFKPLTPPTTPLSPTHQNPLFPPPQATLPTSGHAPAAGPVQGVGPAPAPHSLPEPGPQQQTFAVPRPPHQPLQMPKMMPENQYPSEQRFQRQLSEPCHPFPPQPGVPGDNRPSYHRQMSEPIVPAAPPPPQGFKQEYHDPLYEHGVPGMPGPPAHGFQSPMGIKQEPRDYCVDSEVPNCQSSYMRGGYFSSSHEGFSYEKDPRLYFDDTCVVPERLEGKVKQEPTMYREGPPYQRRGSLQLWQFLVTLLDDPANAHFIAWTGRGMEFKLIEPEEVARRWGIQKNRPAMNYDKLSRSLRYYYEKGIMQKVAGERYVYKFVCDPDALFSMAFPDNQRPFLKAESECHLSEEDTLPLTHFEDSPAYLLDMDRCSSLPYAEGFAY
# How it was run: as §1
# [9] = biological target: ELF4 (Homo sapiens, UniProt Q99607 1-663)
# Chain of ELF4 (Q99607 whole entry): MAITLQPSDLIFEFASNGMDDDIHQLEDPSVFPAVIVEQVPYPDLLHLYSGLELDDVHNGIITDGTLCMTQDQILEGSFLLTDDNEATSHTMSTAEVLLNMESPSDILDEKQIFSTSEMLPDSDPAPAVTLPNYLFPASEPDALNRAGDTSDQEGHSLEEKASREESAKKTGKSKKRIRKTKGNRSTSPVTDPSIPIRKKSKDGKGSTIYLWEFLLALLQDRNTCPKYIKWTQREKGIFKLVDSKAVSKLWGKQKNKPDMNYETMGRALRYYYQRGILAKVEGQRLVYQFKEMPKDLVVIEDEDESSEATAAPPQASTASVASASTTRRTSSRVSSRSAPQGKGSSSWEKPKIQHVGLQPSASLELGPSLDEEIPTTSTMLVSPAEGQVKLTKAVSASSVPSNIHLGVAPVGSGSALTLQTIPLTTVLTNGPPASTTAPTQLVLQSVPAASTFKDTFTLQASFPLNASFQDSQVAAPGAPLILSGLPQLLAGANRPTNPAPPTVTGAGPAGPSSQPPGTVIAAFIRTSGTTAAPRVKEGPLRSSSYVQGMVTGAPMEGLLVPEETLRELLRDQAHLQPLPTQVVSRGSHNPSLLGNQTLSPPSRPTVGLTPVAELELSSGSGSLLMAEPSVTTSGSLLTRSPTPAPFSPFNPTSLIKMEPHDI
# How it was run: as §1
# [10] = biological target: T6, ETV2 (Homo sapiens, UniProt O00321 1-342)
# T6 sequence: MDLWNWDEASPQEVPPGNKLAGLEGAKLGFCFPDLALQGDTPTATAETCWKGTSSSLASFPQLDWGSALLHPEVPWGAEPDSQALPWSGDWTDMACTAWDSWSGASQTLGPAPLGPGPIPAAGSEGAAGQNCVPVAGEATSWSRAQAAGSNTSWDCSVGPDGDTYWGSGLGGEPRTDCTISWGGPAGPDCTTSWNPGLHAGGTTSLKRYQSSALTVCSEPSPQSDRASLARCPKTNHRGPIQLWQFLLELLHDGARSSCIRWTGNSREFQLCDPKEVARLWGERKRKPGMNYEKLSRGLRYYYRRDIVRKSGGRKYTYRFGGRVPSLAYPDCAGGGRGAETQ
# How it was run: as §1
# [11] = biological target: T7, ELF3 (Homo sapiens, UniProt P78545 1-371)
# T7 sequence: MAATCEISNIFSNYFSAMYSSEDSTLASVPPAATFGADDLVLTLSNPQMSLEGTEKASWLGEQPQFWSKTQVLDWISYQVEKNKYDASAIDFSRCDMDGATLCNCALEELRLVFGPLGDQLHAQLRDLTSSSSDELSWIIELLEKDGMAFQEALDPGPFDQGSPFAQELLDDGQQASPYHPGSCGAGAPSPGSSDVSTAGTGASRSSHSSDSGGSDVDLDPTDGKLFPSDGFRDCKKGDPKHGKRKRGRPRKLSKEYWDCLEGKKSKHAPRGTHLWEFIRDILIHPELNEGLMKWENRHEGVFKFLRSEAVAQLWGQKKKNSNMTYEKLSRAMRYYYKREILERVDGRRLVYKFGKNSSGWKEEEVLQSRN
# How it was run: as §1
# [12] = biological target: ETV1 (Homo sapiens, UniProt P50549 1-477)
# Chain of ETV1 (P50549 whole entry): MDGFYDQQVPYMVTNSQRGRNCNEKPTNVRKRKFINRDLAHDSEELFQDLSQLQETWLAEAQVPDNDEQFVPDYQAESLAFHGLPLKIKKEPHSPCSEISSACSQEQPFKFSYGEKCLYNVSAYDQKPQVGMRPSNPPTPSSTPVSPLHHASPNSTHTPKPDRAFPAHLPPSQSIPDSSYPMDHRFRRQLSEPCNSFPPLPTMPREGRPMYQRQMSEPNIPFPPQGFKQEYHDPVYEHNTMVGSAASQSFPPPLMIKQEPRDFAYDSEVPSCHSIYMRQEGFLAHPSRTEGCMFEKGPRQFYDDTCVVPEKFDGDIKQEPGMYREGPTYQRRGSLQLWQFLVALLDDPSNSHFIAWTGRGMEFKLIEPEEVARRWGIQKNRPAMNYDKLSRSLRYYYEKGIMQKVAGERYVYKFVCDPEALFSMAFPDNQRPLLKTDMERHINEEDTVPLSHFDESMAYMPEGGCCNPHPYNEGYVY
# How it was run: as §1
# [13] = biological target: T8, ETS2 (Homo sapiens, UniProt P15036 1-469)
# T8 sequence: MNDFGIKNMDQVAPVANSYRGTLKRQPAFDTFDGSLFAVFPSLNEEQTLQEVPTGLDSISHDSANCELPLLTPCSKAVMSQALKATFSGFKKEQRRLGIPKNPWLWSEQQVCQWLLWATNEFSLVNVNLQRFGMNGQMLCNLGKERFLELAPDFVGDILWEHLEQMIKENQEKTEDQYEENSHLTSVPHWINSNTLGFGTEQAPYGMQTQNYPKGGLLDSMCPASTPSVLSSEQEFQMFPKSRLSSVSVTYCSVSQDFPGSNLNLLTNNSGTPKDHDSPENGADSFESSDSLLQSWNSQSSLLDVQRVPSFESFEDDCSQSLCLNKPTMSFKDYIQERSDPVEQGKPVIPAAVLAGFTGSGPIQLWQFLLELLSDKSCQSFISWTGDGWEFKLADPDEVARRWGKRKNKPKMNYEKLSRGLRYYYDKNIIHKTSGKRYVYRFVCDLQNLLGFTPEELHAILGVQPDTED
# How it was run: as §1
# [14] = biological target: T9, ETV3 (Homo sapiens, UniProt P41162-2 1-143)
# T9 sequence: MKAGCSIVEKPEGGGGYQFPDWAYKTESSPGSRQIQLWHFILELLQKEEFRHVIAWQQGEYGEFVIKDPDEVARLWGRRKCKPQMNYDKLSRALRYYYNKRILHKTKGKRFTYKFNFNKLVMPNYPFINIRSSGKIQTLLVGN
# How it was run: as §1
# [15] = biological target: ETV6 (Homo sapiens, UniProt P41212 1-452)
# Chain of ETV6 (P41212 whole entry): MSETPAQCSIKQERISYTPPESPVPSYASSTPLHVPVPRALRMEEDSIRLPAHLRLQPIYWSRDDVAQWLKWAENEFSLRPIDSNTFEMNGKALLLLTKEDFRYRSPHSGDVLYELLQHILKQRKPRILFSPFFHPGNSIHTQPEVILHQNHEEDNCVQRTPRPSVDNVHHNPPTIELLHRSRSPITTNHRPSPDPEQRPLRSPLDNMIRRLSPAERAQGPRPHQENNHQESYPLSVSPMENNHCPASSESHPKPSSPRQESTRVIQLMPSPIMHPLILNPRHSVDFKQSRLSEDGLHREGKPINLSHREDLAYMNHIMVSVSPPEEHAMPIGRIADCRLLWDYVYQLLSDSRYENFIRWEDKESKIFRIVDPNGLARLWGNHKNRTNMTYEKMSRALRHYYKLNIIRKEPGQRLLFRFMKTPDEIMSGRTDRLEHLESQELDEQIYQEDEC
# How it was run: as §1
sequence,measurement,setting,value
AGGAAC,binding signal,[1],"1.03 fold enrichment (6-mer frequency, TF over GST control)"
same,binding signal,[2],"1.08 fold enrichment (6-mer frequency, TF over GST control)"
same,binding signal,[3],"1.05 fold enrichment (6-mer frequency, TF over GST control)"
same,binding signal,[4],"1.06 fold enrichment (6-mer frequency, TF over GST control)"
same,binding signal,[5],"1.45 fold enrichment (6-mer frequency, TF over GST control)"
same,binding signal,[6],"1.11 fold enrichment (6-mer frequency, TF over GST control)"
same,binding signal,[7],"1 fold enrichment (6-mer frequency, TF over GST control)"
same,binding signal,[8],"1.1 fold enrichment (6-mer frequency, TF over GST control)"
same,binding signal,[9],"1 fold enrichment (6-mer frequency, TF over GST control)"
same,binding signal,[10],"1.15 fold enrichment (6-mer frequency, TF over GST control)"
same,binding signal,[11],"1.04 fold enrichment (6-mer frequency, TF over GST control)"
same,binding signal,[12],"1.04 fold enrichment (6-mer frequency, TF over GST control)"
same,binding signal,[13],"1.08 fold enrichment (6-mer frequency, TF over GST control)"
same,binding signal,[14],"1.05 fold enrichment (6-mer frequency, TF over GST control)"
same,binding signal,[15],"1.04 fold enrichment (6-mer frequency, TF over GST control)"
